The list is not random: actives were taken first. Their share in the collection is about 5.3%.
Lassa entry inh: blocks Lassa virus binding to or entry into cells; Potency, µM (top dose mostly 37.9 µM), without a hit: top-dose activity change, negative = inhibition, usual class: inhibitors; Lassa virus pseudotype entry inhibition, cell reporter; actives 1.2% (n = 300,000); AID 540256; calls by dose curve; tested in HEK293 cells; also: nearly all actives have a fitted effect of over 50% in size
Vaccinia Venus: vaccinia inhibition (Venus reporter) | Vaccinia virus Venus reporter expression, fluorescence | Potency, µM (highest dose often 36.5 µM), without a hit: at the top dose activity change, negative = inhibition, actives largely listed as inhibitors | actives 0.46% (n = 330,000) | AID 720580; calls by dose curve; tested in A549 cells; also: nearly all actives have a fitted effect of over 30% in size
HCV inhibitor: blocks hepatitis C virus | Huh7.5.1 HCVcc-Cre infection, luciferase reporter, 44 h | actives 3.4% (n = 340,000) | Potency, µM (series often up to 41.8 µM), for inactives: top-dose activity change, negative = inhibition, hits mostly inhibitors; active = well fitted inhibition curve with a large enough effect; inconclusive = small, poorly fitted or top-dose-only effect, or another doubt; inactive = no such curve, though single readings can be large or run the other way
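Cells (1,000/well) were plated 4 h before compound, then infected with HCVcc-Cre virus (~0.5 moi). After 44 h further culture, infection was read as luciferase luminescence following a 15 min substrate incubation at room temperature.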
FMDV inh: antivirals against foot and mouth disease virus | AID 1159524 | FMDV antiviral cell-based qHTS | actives 1.2% (n = 410,000) | Potency, µM (titrated, usually from 57.9 µM), for the others: at the top dose activity change, negative = inhibition, actives largely listed as inhibitors; calls by dose curve; tested in HEK293T cells; also: read-out not given here; nearly all actives have a fitted effect of over 45% in size
Vaccinia mCherry: vaccinia inhibition (mCherry reporter); Vaccinia virus mCherry reporter infection, fluorescence; Potency, µM (titrated, usually from 36.5 µM), inactives show at the highest dose activity change, negative = inhibition, usual class: inhibitors; actives 0.63% (n = 310,000); AID 720579; calls by dose curve; tested in A549 cells; also: nearly all actives have a fitted effect of over 35% in size
Marburg entry inh: Marburg virus entry inhibition | AID 540276 | Potency, µM (top dose mostly 37.8 µM), for the others: top-dose activity change, negative = inhibition, usual class: inhibitors | Marburg virus pseudotyped entry inhibition, cell reporter | actives 1.8% (n = 300,000); calls by dose curve; tested in HEK293 cells
* = called active by the depositor; i = inactive; ? = inconclusive; . = no result shown; ! = a repeat was not active; [ ] = another dose, or the depositor's remark. % is scaled to controls: 0 for no effect and ±100 for the full control effect; potency is read from the fitted curve at half-maximal effect.

SMILES	Lassa entry inh	Vaccinia Venus	HCV inhibitor	FMDV inh	Vaccinia mCherry	Marburg entry inh
COc1ccc(C(=O)c2c(C(F)(F)F)oc3c2C(=O)c2ccccc2C3=O)cc1	?	4µM*	1.6µM*	?	.	3.2µM*
CC[C@@]1(C)Cc2c(sc3c2c(=O)n(C)c2nnc(SCc4ccccc4)n32)CO1	.	.	.	.	.	-1%
OCc1cc(C(O)CNCCCCCCOCCCCc2ccccc2)ccc1O (configuration not stated)	?	-20%	8.9µM*	-18%	?	11µM*!
CCOc1ccccc1N(C)C(=O)Cn1cnc2onc(-c3ccc(F)cc3)c2c1=O	27%[46.1 µM]	-9%	.	0%	-22%	.
O=C(Cn1cc(COc2ccc([N+](=O)[O-])cc2)nn1)c1ccc(O)cc1	5%[46.1 µM]	.	.	.	.	.
CCCCC(=O)N1C(C)CCC1C (configuration not stated)	.	-13%	.	-6%	?	.
COc1ccc(Cc2nc(C(=O)Nc3ccc(F)cc3)cs2)cc1	-5%	?	10µM*	-1%	-18%	-24%[46.1 µM]
Cc1cc(C)n(C[C@@H]2CC(=O)N(c3ccc(F)c(Cl)c3)C2=O)n1	.	.	.	.	.	3%
CCOc1ccc(NC(=O)c2ccc(-c3csc(C)n3)cc2)cc1	5%	-18%	?	-20%	-14%	7%
CCOC(=O)C(C)N1C(=O)S/C(=C\c2ccc(-c3ccccc3C(=O)O)o2)C1=O (configuration not stated)	.	.	18%	-6%	.	.
O=C(CCl)N(CCCNC(=O)C(F)(F)F)c1ccc([N+](=O)[O-])cc1	3%	-9%[7.34 µM]	?	20µM*	i[7.34 µM]	-17%[46.1 µM]
O=C(C1CCCN(S(=O)(=O)c2cccc3nsnc23)C1)N1CC=C(c2ccccc2)CC1 (configuration not stated)	?	?	13µM*	20µM*	?	?
CC(C)n1cc(CN2CCC(C(=O)Nc3cccc(-c4cscn4)c3)CC2)cn1	.	.	?	-24%	.	.
Cc1cc2c(cc1S(=O)(=O)N(CCN(C)C)Cc1ccco1)OCC(=O)N2	-10%[46.1 µM]	-3%	.	7%	-2%	.
CCCC(=O)NCc1cc(-c2nn(C)c(=O)c3ccccc23)ccc1C	-20%	.	-4%	-19%	.	9%
C[C@@H]1C=C[C@](Cc2ccccc2)(C(=O)NCCc2c[nH]c3ccccc23)N1C(=O)c1ccccc1	8.2µM*	-13%	-10%[8.37 µM]	6%	?	?
CC(C)(O)C#Cc1ccc(CN2CCc3nnc(CCNC(=O)c4ccco4)n3CC2)cc1	.	-1%	.	10%	-10%	.
COc1cc2c(NC3CCN(C)CC3)nc(N3CCCN(C)CC3)nc2cc1OCCCCCN(C)C	.	13µM*	.	.	?	.
CC(=O)C1CCC2C3CCC4=CC(=O)CC[C@@]4(C)C3CC[C@]12C (some centres not stated)	.	-9%	.	22µM*	-10%	.
Cc1c(Cl)cccc1NC(=O)Nc1cc(C(C)(C)C)on1	.	-24%	10µM*	28%	5%	.
Cc1ccc(C(=O)N/C(=C\c2ccc(-c3ccc(Br)cc3)o2)C(=O)NCCCN(C)C)cc1	.	.	2µM*	?	.	.
COc1ccc(NC(=O)Cc2ccc(Cl)cc2)cc1NC(=O)c1ccco1	-26%	.	10µM*	-26%	.	0%
CSc1ccc(CN2CCN(C(=O)CC(C)C)CC2)cc1	0%[46.1 µM]	-12%	11µM*	-19%	i	?
C#CCCCON=C1C[C@@H](O)[C@H](O)[C@H]2[C@@H]3C(=O)N(C[C@@H]4CCCO4)C(=O)[C@@H]3CC[C@@H]12	.	.	.	.	.	3%[14.2 µM]
COCC(=O)Nc1cc(C(=O)N2CC3CCC2C3)c2c(c1)nc(-c1ccncc1)n2C (configuration not stated)	.	-1%	.	-3%	-14%	.
SMILES	Lassa entry inh	Vaccinia Venus	HCV inhibitor	FMDV inh	Vaccinia mCherry	Marburg entry inh
Cc1cnc(NC(=O)c2cc3ccccc3o2)s1	-30%[46.1 µM]	-10%	-4%	-10%	i	13µM*
CNc1nc(SCc2ccccc2Cl)nc2c1CCCC2	?	?	7.1µM*	-29%	.	-22%
CC(C)(C)c1ccc(NC(=O)COc2ccc(-n3ccnc3)cc2)cc1	?	?	5µM*	11µM*	.	?
COCCNC(=O)CN1CCC(NC(=O)Nc2ccccc2)CC1	1%	.	7%	18%	.	0%
CCOC(=O)N1C(=O)[C@](c2ccc(Cl)cc2)(C(C)C)N1C(=O)OCC	.	?	13%	28µM*	10µM*	.
O=C(COc1ccccc1)Nc1nc(-c2cccs2)cs1	?	-2%	-14%	-5%	.	-10%
CCCCN1C(=O)C(CC(=O)NCc2cccc3ccccc23)CC(C(=O)N(C)C)=C1C (configuration not stated)	.	-11%	.	-13%	-23%	.
COc1ccc(/C=N\NC(=O)c2ccc([N+](=O)[O-])cc2)cc1COc1c(F)c(F)cc(F)c1F	.	.	1.6µM*	?	.	.
O=C(/C=C/c1ccc(Cl)cc1Cl)Nc1ccc(CN2CCOCC2)cc1	.	.	3.2µM*	?	.	.
COc1ccc(OC)c(-c2cc(Cl)c3c(c2)CC(CNC(=O)c2cccnc2SC)O3)c1 (configuration not stated)	.	-13%	.	-3%	-15%	.
CC(=O)c1ccc([C@@H]2C=C[C@H](O)[C@@H](CO)O2)cc1	.	.	.	.	.	23%[14.2 µM]
COc1cc(/C=C2/NC(=O)N(CC(=O)Nc3cccc(C)c3)C2=O)ccc1OCC(N)=O	-30%	-8%	10µM*	-11%	-1%	-2%[14.2 µM]
COc1ccc(OC)c(C(=O)N2CCc3c(cnc(C)c3CNS(=O)(=O)N(C)C)C2)c1	.	-10%	.	-15%	-12%	.
COc1cccc([C@@H]2C(C#N)=C(N)Oc3cc(C)[nH]c(=O)c32)c1OC	.	.	.	.	.	-1%
CNc1nc(OC)nc(N2CCOCC2)n1	-7%	4%	12%	3%	-14%	5%[46.1 µM]
COc1ccc(/C=N/NC(=O)c2cccc([N+](=O)[O-])c2)cc1O	2%	-27%	-14%	65%	-17%	?
CC(=O)N[C@@H](CS)C(=O)O	?	-12%	10µM*!	-12%	i	?
Oc1ccccc1-c1n[nH]c(-c2ccccc2O)n1	?	4µM*	?	-3%	2.8µM*	?
N#C/C(=C/c1ccc(N2CCCC2)c([N+](=O)[O-])c1)c1nc2ccccc2[nH]1	7%	.	-28%	4%	.	15%
Nc1nc(Nc2ccccc2)sc1C(=O)c1ccccc1	?	28µM*	?	53%	?	-16%[46.1 µM]
O=[N+]([O-])c1ccc(Sc2ncccn2)c([N+](=O)[O-])c1	?	?	?	14µM*	?	?
Oc1ccc(/C=N/NC(=S)NCc2ccco2)cc1	?	-5%	-8%	-3%	.	0%
Cc1cc(NCc2ccccc2)nc2ccccc12	-6%	-27%	?	6%	.	?
C[C@H](c1ccccc1)N1C[C@@H](COCc2ccccc2)Oc2cccc(Oc3ccc(F)cc3)c2S1(=O)=O	3.5µM*	.	.	.	.	.

Source: PubChem
